Screening results from PubChem BioAssay.
Hits are enriched below; roughly 6.9% of the tested compounds scored in any of these assays.
CSC inhib – blocks cancer stem cells; cancer stem cell-like cells viability, luminescence; inhibition, % at 7.5 µM; 300,000 tested, 1.1% active; AID 2717; in the data active = inhibition above about 75%; inconclusive = no clear call, values can overlap the other calls; tested in HMLE shEcad cells
MPTP inh – permeability transition pore inhibition | isolated mouse mitochondria, Ca2+ swelling absorbance, 30 min | inhibition, % at 10 µM | 360,000 tested, 1.4% active | AID 602449;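 active = inhibition of 50% or more, scaled per plate between neutral and stimulator controls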;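 note: 0% = DMSO wells given calcium and 100% = 1 mM EGTA wells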
GRIN3A LBD mod – NR3A (human) ligand-binding domain modulation | Tm shift relative to glycine control, % at 25 µM | NR3A LBD differential scanning fluorimetry, Tm shift; 0% = protein alone, 100% = glycine-bound protein | 340,000 tested, 2.5% active;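 active = melting temperature shift of at least 10% of the positive control shift, at one fixed dose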
SKKanGAS inh – blocks kanamycin growth of S. pyogenes SKKanGAS strain; AID 1662; 300,000 tested, 1.3% active; inhibition, % at 7.5 µM; BacTiter-Glo, 6 h;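 active = mean replicate score, as percent of positive control median, at least 50; inconclusive = mean below 50 but one replicate at or above 50; inactive = mean and every replicate below 50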;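 note: strain carries kanamycin resistance gene driven by streptokinase promoter and grows in 40 µg/ml kanamycin; loss of luminescence reflects streptokinase promoter inhibition or plain growth inhibition; 0% = median of DMSO wells and 100% = positive control at its reference dose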
Mdm2 MdmX PPI – inhibitors of human Mdm2/MdmX interaction. O15151+Q00987. SaOS-2 split-luciferase Mdm2/MdmX complementation, luminescence. inhibition, % at 8 µM. 330,000 tested, 3% active;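 active = inhibition of at least 50% at 8 µM in the primary screen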
Target sequence (O15151 whole entry, looked up): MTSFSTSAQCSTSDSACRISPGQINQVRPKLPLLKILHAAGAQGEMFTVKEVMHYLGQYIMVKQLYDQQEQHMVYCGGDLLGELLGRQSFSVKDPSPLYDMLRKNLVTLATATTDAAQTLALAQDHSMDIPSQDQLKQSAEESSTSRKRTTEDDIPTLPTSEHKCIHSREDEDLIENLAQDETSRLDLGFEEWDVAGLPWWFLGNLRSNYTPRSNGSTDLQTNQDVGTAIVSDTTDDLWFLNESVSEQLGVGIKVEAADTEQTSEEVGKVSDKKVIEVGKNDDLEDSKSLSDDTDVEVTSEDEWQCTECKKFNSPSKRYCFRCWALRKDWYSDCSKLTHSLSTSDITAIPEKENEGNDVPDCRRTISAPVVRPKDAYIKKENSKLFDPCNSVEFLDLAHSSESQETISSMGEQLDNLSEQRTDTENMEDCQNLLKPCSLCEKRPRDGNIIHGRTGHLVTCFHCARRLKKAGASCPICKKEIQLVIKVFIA
Target sequence (Q00987 whole entry, looked up): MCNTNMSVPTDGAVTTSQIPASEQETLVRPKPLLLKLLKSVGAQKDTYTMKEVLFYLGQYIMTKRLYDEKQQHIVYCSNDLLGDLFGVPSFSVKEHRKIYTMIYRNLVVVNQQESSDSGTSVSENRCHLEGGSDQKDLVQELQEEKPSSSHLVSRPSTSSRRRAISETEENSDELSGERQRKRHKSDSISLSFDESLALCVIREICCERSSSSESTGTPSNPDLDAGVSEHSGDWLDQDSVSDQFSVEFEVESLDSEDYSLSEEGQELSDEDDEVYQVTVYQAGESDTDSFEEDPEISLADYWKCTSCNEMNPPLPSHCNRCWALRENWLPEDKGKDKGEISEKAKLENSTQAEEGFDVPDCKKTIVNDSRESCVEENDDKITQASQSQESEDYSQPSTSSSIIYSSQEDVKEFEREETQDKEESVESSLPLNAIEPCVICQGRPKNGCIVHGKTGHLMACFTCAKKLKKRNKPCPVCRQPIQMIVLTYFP
Beta apoptosis – beta cell apoptosis inhibition; INS-1E cytokine-induced death, ATP luminescence, 48 h; percent of positive-control rescue, neutral wells zero; protection from apoptosis, % (no concentration beside the values); 300,000 tested, 0.8% active; AID 435005;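 active = Every replicate reaches about 75%, or at least half do and their mean reaches it too, limit read from the data; inconclusive = At least half of replicates reach the limit but their mean does not; inactive = Under half of replicates reach the limit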;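 note: 0% = cytokine-treated negative control wells and 100% = positive control rescue; higher means more ATP so stronger rescue from cytokine killing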
Mdm2 MdmX conf – confirmation of human Mdm2/MdmX interaction inhibitors | shares compounds with Mdm2 MdmX PPI | Mdm2-MdmX binding, luminescent assay | inhibition, % at 8 µM | 10,000 tested, 55% active | AID 489028; in the data active = inhibition above about 40%
FLuc counter – counter-screen for Mdm2/MdmX inhibitors: full-length luciferase | shares compounds with Mdm2 MdmX PPI | SaOS-2 full-length luciferase counterscreen, luminescence | inhibition, % at 8 µM | 6,200 tested, 77% active;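 active = mean inhibition at 8 µM reaching about 37%, which flags the compound as non-specific, limit read from the data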;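 note: p53-null SaOS-2 cells with luciferase driven by a doxycycline-inducible promoter; compound on cells about two nights before reading with doxycycline added after day one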
Numbers without * were called inactive; ? = inconclusive; nt = not tested or not shown; + = active, no number.

SMILES | CSC inhib | MPTP inh | GRIN3A LBD mod | SKKanGAS inh | Mdm2 MdmX PPI | Beta apoptosis | Mdm2 MdmX conf | FLuc counter
O=C(c1cccs1)N(Cc1nc2sc3c(c2c(=O)[nH]1)CCCC3)C1CCCC1 | 1 | 0 | -14 | 25 | 87* | 1 | 82* | 38*
CCCN(CCC)CCNC(=O)c1cc2c(=O)n(CC)c3ccccc3c2s1 | 0 | 3 | -2 | -2 | 71* | 7 | 46* | 69*
COc1cc(C(=O)OCc2cc(=O)oc3c(C)c(C)ccc23)ccc1OC(F)F | nt | 1 | 0 | -7 | 60* | 7 | 12 | nt
CC[C@H](C)[C@@H](C(=O)NCCCCCCCCCCC(=O)N1CCN(C(=O)OC(C)(C)C)CC1)n1cc(CCCCN=C(NC(=O)OC(C)(C)C)NC(=O)OC(C)(C)C)nn1 | 4 | nt | nt | nt | 64* | 112* | 25 | nt
CC(C)Oc1ccc(C(=O)Nc2nc3ccccc3[nH]2)cc1 | 42 | -1 | -2 | 55* | 69* | 46 | 67* | 46*
O=C(CCl)NCc1c(Cl)cccc1-n1cccc1 | -8 | -1 | -1 | -1 | 56* | 10 | 41* | 36
COc1cc2c(cc1NC(=O)CSc1nnnn1-c1ccccc1)oc1ccccc12 | -18 | -5 | -2 | 5 | 71* | 16 | 33 | nt
Cc1cc(C)nc(NS(=O)(=O)c2ccc(NS(=O)(=O)c3ccccc3)cc2)n1 | -5 | -2 | 4 | -8 | 12 | -7 | nt | nt
CC(C)OCCCN(C)C1CCN(S(=O)(=O)c2ccc(-c3cc(C(F)(F)F)no3)s2)CC1 | 51 | 30 | -1 | -3 | 50* | 10 | 30 | nt
CCOc1ccc(OCC(=O)OCC(=O)NNC(=O)c2ccc([N+](=O)[O-])cc2)cc1 | -6 | -1 | 1 | -3 | 16 | -4 | nt | nt
COc1ccc(C2CN=NC23CCCc2ccccc2C3=O)cc1 (stereo not given) | 15 | 1 | 1 | 4 | 15 | -2 | nt | nt
Cc1sc2ncn(CC(=O)NCCCC(=O)Nc3ccc(C(C)C)cc3)c(=O)c2c1C | 17 | 1 | 0 | 6 | 82* | 10 | 43* | 29
Cc1ccc(OCC(=O)N(Cc2ccccc2)c2c(N)n(Cc3ccccc3)c(=O)[nH]c2=O)c(C)c1 | -9 | -1 | 0 | 2 | 16 | -2 | nt | nt
CCCNS(=O)(=O)c1cc2c(cc1Br)CCN2C(=O)CC | nt | 0 | -2 | nt | nt | nt | nt | nt
CN(c1ccccc1)S(=O)(=O)c1ccc(C(=O)Nc2nnc(-c3ccco3)o2)cc1 | 67 | 0 | -9 | 16 | 36 | -2 | nt | nt
CCn1c(CC(=O)Nc2ccc(C)c(Cl)c2)nnc1SCc1ccc(Cl)c(Cl)c1 | -8 | 4 | 0 | -4 | -7 | -2 | nt | nt
CCCCn1c(N)c(N(Cc2ccccc2OC)C(=O)c2c(CC)noc2C)c(=O)[nH]c1=O | nt | 0 | 0 | -1 | 23 | -3 | nt | nt
CN(C)CCCNC(=O)CC1C[C@H](C(=O)N2CCCCC2)[C@@]2(CCc3ccccc3)c3[nH]c4ccccc4c3CCN2C1=O (stereo not given in full) | 5 | -3 | -2 | nt | 83* | 8 | 24 | nt
CCNC(=O)c1c(O)c2ccccc2[nH]c1=O | 8 | -1 | 4 | -1 | 76* | -14 | 53* | 76*
O=C(CN1CCCCC1)Nc1ccc(NC(=O)c2ccc(Cl)cc2)cc1Cl | 39 | 6 | -3 | 1 | 57* | 21 | 14 | nt
C=CC[C@]12CC=CC(=O)[C@@]1(O)O[C@H](c1ccc(OC)c(OC)c1)[C@H]2C | 39 | 0 | 0 | 0 | 50* | -6 | 30 | nt
Cc1ccccc1Cn1cc(NC(=O)c2cc3nc(-c4ccco4)cc(C(F)(F)F)n3n2)cn1 | -7 | 0 | -3 | 6 | 0 | 8 | nt | nt
O=C(NNc1nc(-c2ccc(F)cc2)cs1)c1ccccc1 | 16 | 0 | -3 | 68* | 62* | -3 | 49* | 50*
Cc1ccc2nc(NC(=O)c3cccc(-c4cc5ccccc5oc4=O)c3)sc2c1 | 99* | nt | 0 | 3 | 81* | 56 | 68* | 105*
CC(=O)n1cc(N(C(=O)CCl)c2ccc(C)cc2)c2ccccc21 | 18 | 1 | 0 | -5 | 99* | -12 | 100* | 52*
SMILES | CSC inhib | MPTP inh | GRIN3A LBD mod | SKKanGAS inh | Mdm2 MdmX PPI | Beta apoptosis | Mdm2 MdmX conf | FLuc counter
c1csc(-c2cn3ccc4ccccc4c3n2)c1 | -2 | -1 | -11 | -1 | -136 | 6 | nt | nt
COc1ccc(CNC(=O)Cn2cnc3c(NCc4ccccc4)ncnc32)cc1 | nt | -2 | 2 | nt | 61* | nt | 28 | nt
O=C1N/C(=C/c2cccs2)C(=O)N1Cc1ccc(Br)cc1 | -11 | 0 | 1 | -3 | 54* | 6 | 8 | nt
CC(C)COc1ccc(C(=O)Nc2ccc(NC(=O)c3ccco3)c(Cl)c2)cc1 | nt | -6 | 3 | 4 | 60* | 10 | 10 | nt
Cn1cc(C(=O)N/N=C/c2ccc3c(c2)OCO3)c2ccccc21 | 32 | 4 | 3 | 1 | 66* | 9 | 44* | 64*
O=C(NC1CCSc2ccccc21)c1cc(S(=O)(=O)N2CCOCC2)ccc1Cl (stereo not given) | -2 | 0 | 1 | 0 | -1 | 7 | nt | nt
COc1ccc(CC2S/C(=N/N=C/c3ccccc3O)NC2=O)cc1 (stereo not given) | ? | 6 | -7 | 9 | 44 | 57 | nt | nt
O=C(NCc1ccco1)c1ccc2c(=O)n(-c3ccccc3)c(=S)[nH]c2c1 | -8 | 1 | -3 | -3 | 50* | -1 | -4 | nt
O=C1CN(S(=O)(=O)c2ccccc2)CCN1 | -10 | -2 | 1 | nt | 5 | 6 | nt | nt
CN(c1cccc(NC(=O)Nc2cccc(Cl)c2)c1)S(C)(=O)=O | nt | 6 | -4 | 4 | 1 | 13 | nt | nt
Cc1nccc(-c2ccc(-n3cnc4ccccc43)cc2)n1 | 3 | -1 | -1 | -5 | 32 | -3 | nt | nt
CC(=O)c1ccc(NC(=O)/C(=C\c2ccc(F)cc2)NC(=O)c2ccco2)cc1 | -9 | -2 | 1 | -3 | -7 | -2 | nt | nt
Cc1cccc(/C=C/c2onc(C)c2S(=O)(=O)N2CCC(C(=O)N3CCC(C)CC3)CC2)c1 | -18 | 0 | 4 | 13 | 52* | 1 | 11 | nt
COc1ccc(S(=O)(=O)N2CCCCCC2)cc1NC(=O)CN1C(=O)NC(C)(c2ccccc2)C1=O (stereo not given) | -12 | -1 | -1 | 29 | 6 | 2 | nt | nt
CC(C)(C)OC(=O)NCc1ccc(CNC(=O)c2[nH]cnc2C(=O)N[C@@H](Cc2ccccc2)C(=O)OCc2ccccc2)cc1 | 1 | -1 | -7 | 12 | 3 | -4 | nt | nt
